Assay [1] can be described thus: Identifying Small Molecule Inhibitors of Pancreatic Cancer Stem Cells (SN12C, Spheroid) (AID 1259360). Also: potency is read from the fitted curve at half-maximal effect. As to conditions: Potency: SN12C spheroid viability. The procedure, abridged:
(§1)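 Pre-formed 14-day tumor spheroids or adherent cells dosed and incubated 48 h, 37C, 5% CO2. Viability assessed by CellTiter-Glo.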

Assay [2] in a line: Identifying Small Molecule Inhibitors of Pancreatic Cancer Stem Cells (A278, Adherent) (AID 1259361). Also: nearly all actives have a fitted effect of over 35% in size. The procedure, abridged: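 Adherent (2D) versus sphere (3D) formats; spheres generated 14 d in SCM beforehand. Compound transferred by pin tool after 4 h, 48 h incubation, CellTiter-Glo endpoint.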
Assay [3] can be described thus: Identifying Small Molecule Inhibitors of Pancreatic Cancer Stem Cells (Panc1, Adherent) (AID 1259362). Also: potency is read from the fitted curve at half-maximal effect. The note with it: Potency: viability. The gist of the method: as §1
Assay [4] is described as follows: P-glycoprotein substrates identified in KB-3-1 adenocarcinoma cell line, qHTS therapeutic library screen (AID 1346986). Also: nearly all actives have a fitted effect of over 60% in size.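 Also: potency is read from the fitted curve at half-maximal effect; potency is for cytotoxicity meaning loss of cell viability.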 The procedure, abridged: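 Counter-screen: cherry-picked hits retested in the KB pair and in HEK-293 pcDNA/MDR-19 cells ± tariquidar. Primary screen used 72 h CellTiter-Glo viability in KB-3-1 and KB-8-5-11.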
On the technique in general: qHTS replaces the single test concentration by a dilution series.

Assay [5] can be described thus: P-glycoprotein substrates identified in KB-8-5-11 adenocarcinoma cell line, qHTS therapeutic library screen (AID 1346987). Also: potency is read from the fitted curve at half-maximal effect; nearly all actives have a fitted effect of over 65% in size. The procedure, abridged:
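P-gp-mediated resistance screen: KB-8-5-11 cells treated 72 h with compounds in dose-response. CellTiter-Glo viability.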

Assay [6] in a line: qHTS of pediatric cancer cell lines to identify multiple opportunities for drug repurposing: Primary screen for TC32 cells (AID 1347089). Also: nearly all actives have a fitted effect of over 60% in size. Also: potency is read from the fitted curve at half-maximal effect. The procedure, abridged: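 A viability screen of TC32 cells was run over 48 h, with primary MIPE doses spanning 0.78 nM–46 µM and NPC doses 0.59 nM–46 µM. ATP luminescence (CellTiter-Glo) served as the read-out.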
A short description of assay [7]: qHTS of pediatric cancer cell lines to identify multiple opportunities for drug repurposing: Primary screen for DAOY cells (AID 1347090). Also: nearly all actives have a fitted effect of over 55% in size. Also: potency is read from the fitted curve at half-maximal effect. The procedure, abridged: (§2)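 Cell viability, CellTiter-Glo luminescence; 500-1,000 cells/well, 8- or 11-point titration, 48 h compound exposure at 37 degrees C, 5% CO2. Controls: DMSO neutral, bortezomib 2.3 µM final as positive.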

Assay [8] can be described thus: qHTS of pediatric cancer cell lines to identify multiple opportunities for drug repurposing: Primary screen for SJ-GBM2 cells (AID 1347091). Also: potency is read from the fitted curve at half-maximal effect. The gist of the method:
as §2

Assay [9] can be described thus: qHTS of pediatric cancer cell lines to identify multiple opportunities for drug repurposing: Primary screen for BT-37 cells (AID 1347094). Also: potency is read from the fitted curve at half-maximal effect. The gist of the method:
(§3)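 Primary screen of approved and investigational compounds on cells in growth media at 37 degrees C, 5% CO2. MIPE set at 11-point and NPC set at 8-point dilutions; viability scored by ATP-based luminescence at 48 hours.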

Assay [10] can be described thus: qHTS of pediatric cancer cell lines to identify multiple opportunities for drug repurposing: Primary screen for NB-EBc1 cells (AID 1347095). Also: potency is read from the fitted curve at half-maximal effect. The procedure, abridged:
as §3

A short description of assay [11]: NS1 protein of Zika virus - qHTS assay to identify small molecule inhibitors in human HEK 293 cells (AID 1347053). Also: nearly all actives have a fitted effect of over 55% in size. Also: potency is read from the fitted curve at half-maximal effect. The gist of the method:
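Following 20 h seeding, HEK 293 cells took compound, then 1 h later ZIKV MR766 (MOI = 0.5). Incubation ran 24 h at 37 C before TR-FRET detection of NS1; a drop in signal indicates inhibition.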

The nature of assay [12]: qHTS of pediatric cancer cell lines to identify multiple opportunities for drug repurposing: Primary screen for A673 cells (AID 1347092). Also: nearly all actives have a fitted effect of over 45% in size. Also: potency is read from the fitted curve at half-maximal effect. The procedure, abridged: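 Titration-based qHTS on A673 cells: MIPE compounds spanned 11 points (0.78 nM to 46 µM final), NPC compounds 8 points (0.59 nM to 46 µM final). Viability after 48 h was measured by ATP luminescence.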
Assay [13] in a line: qHTS of pediatric cancer cell lines to identify multiple opportunities for drug repurposing: Primary screen for SK-N-MC cells (AID 1347093). Also: potency is read from the fitted curve at half-maximal effect. The procedure, abridged: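 Metabolically active cells were quantified by ATP-dependent luminescence (CellTiter-Glo, 15 min at room temperature) following 48 h treatment. Cells had been plated at 500-1,000 per well and settled for 5 h beforehand.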

Here are results for 13 molecules from PubChem BioAssay (NCATS).

Where “and” joins values, the source holds several entries; their conditions need not be identical. Equal values may be shown once. Records with an inconclusive call do not appear. Calls of active or inactive are those of the source. Calls follow the shape of the dose curve; as a rule, active = well fitted curve in the direction sought with a large enough effect; inconclusive = small, poorly fitted or top-dose-only effect, or another doubt; inactive = no such curve, though single readings can be large; an effect the other way counts as inactive or inconclusive.

For `CN1CCN(c2ccc3nc(-c4c(N)c5c(F)cccc5[nH]c4=O)[nH]c3c2)CC1`, the Potency in assay [1] was 6620 nM (active); in assay [3], 33200 nM (active); in [4], 5170 nM (active); in [5], 2.64 µM (active) and 8.2 µM (active); in [6] it was 14700 nM (active); in assay [8], 20900 nM (active). For the same molecule, the Potency in [9] was 15300 nM (active); in assay [10], 3720 nM (active). Further, the IC50 (viability decrease) in [2] was 3320 nM (active). Further, in assay [7], the Potency result is “inactive”.

Consider `CC(C)c1ccc(Cn2ccc3c4c(N)nc(NC5CC5)nc4ccc32)cc1`, for which the Potency in assay [1] was 8330 nM (active); in [3], 743 nM (active); in [5], 1.18 µM (active); in assay [11], 3320 nM (active); in assay [6], 4150 nM (active); in [7], 14800 nM (active). Besides, the Potency in assay [8] was 3720 nM (active); in [12], 2960 nM (active); in [13], 743 nM (active); in [9], 12200 nM (active); in assay [10], 4690 nM (active). For the same molecule, the IC50 (viability decrease) in assay [2] is 332 nM (active).

On to `COc1ccc(C=Cc2cc(OC)c(OC)c(OC)c2)cc1O`, for which the Potency in assay [1] is 2090 nM (active); in assay [5], 0.001 µM (active); in assay [6] it was 0.4 nM (active); in assay [7], 1 nM (active); in assay [8], 1 nM (active); in [12], 1 nM (active). Moreover, the values for the Potency in assay [13], in assay [9] and in [10] were 1 nM (active), 13.7 nM (active) and 1 nM (active), respectively. The IC50 (viability decrease) in [2] is 1.7 nM (active). Also, in assay [11], the Potency entry was “inactive”.

On to `O=C(NCCS(=O)(=O)c1ccc(C(F)(F)F)cn1)c1ccc(Cl)cc1`, for which the Potency result in assay [1], in [4], in assay [11], in assay [6], in [8] and in assay [12] was “inactive” throughout. Besides, the Potency entry in [9] and in assay [10] was “inactive” in each case. Further, in assay [2], the IC50 (viability decrease) entry is “inactive”.

Turning to `CN1CC[C@@H](c2c(O)cc(O)c3c(=O)cc(-c4ccccc4Cl)oc23)[C@@H](O)C1`, the Potency was 118 nM (active) in assay [1]; 132 nM (active) in assay [3]; 0.209 µM (active) in [5]; 833 nM (active) in assay [11]; 466 nM (active) in assay [6]; 187 nM (active) in [7]. The Potency in assay [8] is 52.6 nM (active); in assay [12] it was 93.5 nM (active); in assay [9], 109 nM (active); in assay [10], 74.3 nM (active). In addition, the IC50 (viability decrease) in assay [2] is 37.2 nM (active).

As to `Cc1ccc(-c2ncn(-c3ccc(Nc4nccc(-c5cccc(N6CCOCC6)c5)n4)cc3)n2)cn1`, the Potency is 59 nM (active) in [1]; 74.3 nM (active) in assay [3]; 1.05 µM (active) in assay [5]; 3720 nM (active) in assay [11]; 330 nM (active) in [6]; 187 nM (active) in assay [7]. In addition, the Potency was 105 nM (active) in assay [8], 93.5 nM (active) in assay [12], 122 nM (active) in [9] and 209 nM (active) in [10]. Further, the IC50 (viability decrease) in assay [2] was 74.3 nM (active).

For `CC=C1NC(=O)[C@H]2CSSCCC=C[C@H](CC(=O)N[C@H](C(C)C)C(=O)N2)OC(=O)[C@H](C(C)C)NC1=O`, the Potency in [1] is 5.3 nM (active); in assay [5] it was 8.33 µM (active); in [11], 4180 nM (active); in [6], 58.7 nM (active); in assay [7], 29.6 nM (active); in assay [8] it was 14.8 nM (active). Besides, the Potency in assay [12] is 11.8 nM (active); in assay [13], 10.5 nM (active); in assay [9], 10.9 nM (active); in [10], 29.6 nM (active). Also, the IC50 (viability decrease) in [2] is 5.3 nM (active).

Regarding `Cc1ccc(C(=O)Nc2ccc(CN3CCN(C)CC3)c(C(F)(F)F)c2)cc1C#Cc1cnc2cccnn12`, the Potency is 23500 nM (active) in assay [1]; 23500 nM (active) in [3]; 2.09 µM (active) and 3.66 µM (active) in assay [5]; 11800 nM (active) in [11]; 14700 nM (active) in assay [6]; 18700 nM (active) in assay [7]. The Potency in assay [8] was 3720 nM (active); in assay [12], 2350 nM (active); in [10], 6620 nM (active). Also, the IC50 (viability decrease) in assay [2] is 5260 nM (active).

On to `c1cc(-c2cnn3cc(-c4ccc(OCCN5CCCCC5)cc4)cnc23)ccn1`, for which, in assay [1], the Potency entry is “inactive”. Besides, the IC50 (viability decrease) in assay [2] was 26400 nM (active). Moreover, the Potency was 6510 nM (active) in assay [4]; 2.35 µM (active) and 10.3 µM (active) in assay [5]; 18700 nM (active) in assay [7]; 16600 nM (active) in assay [8]; 4690 nM (active) in [12]; 9350 nM (active) in assay [13]. Also, the Potency was 17200 nM (active) in assay [9] and 23500 nM (active) in assay [10].

Consider `CCCCN1CCC(CNC(=O)c2c3n(c4ccccc24)CCCO3)CC1`, for which the Potency result in assay [1], in [3] and in assay [6] was “inactive” each time. Moreover, the IC50 (viability decrease) entry in [2] was “inactive”. In addition, the Potency was 1870 nM (active) in assay [7], 1480 nM (active) in [12], 4690 nM (active) in [13] and 13200 nM (active) in [10].

Take `Cc1[nH]nc2ccc(-c3cncc(OC[C@@H](N)Cc4ccccc4)c3)cc12`: the Potency in [1] is 18700 nM (active); in assay [3], 4690 nM (active); in assay [5], 2.35 µM (active) and 1.16 µM (active); in assay [11], 8330 nM (active); in assay [6], 4660 nM (active); in assay [7] it was 2960 nM (active). Besides, the Potency in [8] was 743 nM (active); in [12], 235 nM (active); in assay [13], 526 nM (active); in assay [9] it was 1220 nM (active); in assay [10], 469 nM (active). Also, in assay [2], the IC50 (viability decrease) is 935 nM (active).

In the case of `C1Cc2[nH]nc(-c3nn[nH]n3)c2C1`, the Potency entry in [1], in assay [4], in assay [11], in assay [6], in assay [7] and in assay [8] was “inactive” each time. In addition, the Potency entry in assay [12] and in [10] was “inactive” in each case. Moreover, in assay [2], the IC50 (viability decrease) result is “inactive”.

In the case of `Cc1cc(Nc2cc(N3CCN(C)CC3)nc(Sc3ccc(NC(=O)C4CC4)cc3)n2)n[nH]1`, the Potency result in assay [1] and in assay [9] was “inactive” each time. The Potency was 231 nM (active) in [4]; 9350 nM (active) in assay [11]; 930 nM (active) in assay [6]; 11800 nM (active) in assay [12]; 418 nM (active) in [13]; 935 nM (active) in [10].
